A selection: hits, their analogues and other compounds. The true share with any hit is near 5.5%.
Six1-Eya2 inh – qHTS Assay for Inhibitors of the Six1/Eya2 Interaction. Homeobox protein SIX1 (Homo sapiens) + Protein phosphatase EYA2 (Homo sapiens), …. AlphaScreen GST-Six1/His-Eya2 binding, biochemical; hits give low values. AID 651725, 2012. activity change, % (no concentration beside the values). hit rate 0.56% among 360,000; in the data active = activity change below about -65%; inconclusive = mostly about -30% to -63%; note: % is set by controls: 0 for no effect and ±100 for the full control effect
Target sequence (O00167 whole entry, looked up): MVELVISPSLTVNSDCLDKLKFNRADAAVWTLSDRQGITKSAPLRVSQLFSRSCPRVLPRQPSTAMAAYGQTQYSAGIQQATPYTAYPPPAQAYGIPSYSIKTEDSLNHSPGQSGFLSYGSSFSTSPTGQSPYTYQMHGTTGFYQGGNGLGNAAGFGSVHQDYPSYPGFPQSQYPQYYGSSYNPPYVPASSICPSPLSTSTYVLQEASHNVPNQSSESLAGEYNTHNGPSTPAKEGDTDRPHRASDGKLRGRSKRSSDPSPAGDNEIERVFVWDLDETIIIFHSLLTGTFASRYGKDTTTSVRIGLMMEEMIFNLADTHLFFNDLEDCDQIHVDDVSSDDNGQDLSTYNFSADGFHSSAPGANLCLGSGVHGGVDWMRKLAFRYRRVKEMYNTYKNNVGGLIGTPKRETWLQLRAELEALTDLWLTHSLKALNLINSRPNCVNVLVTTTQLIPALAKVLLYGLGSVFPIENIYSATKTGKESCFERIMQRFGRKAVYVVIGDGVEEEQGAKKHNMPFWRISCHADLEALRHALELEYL
Target sequence (Q15475 whole entry, looked up): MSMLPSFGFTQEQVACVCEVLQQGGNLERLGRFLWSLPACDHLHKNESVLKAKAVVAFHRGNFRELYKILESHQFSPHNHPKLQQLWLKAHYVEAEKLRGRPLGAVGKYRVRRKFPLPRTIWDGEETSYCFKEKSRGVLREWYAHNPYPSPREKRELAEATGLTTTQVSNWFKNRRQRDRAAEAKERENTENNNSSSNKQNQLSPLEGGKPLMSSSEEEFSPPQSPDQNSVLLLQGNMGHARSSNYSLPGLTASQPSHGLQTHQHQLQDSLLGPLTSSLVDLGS
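AlphaScreen with GST-Six1 and His-Eya2 (5X mix: 250 nM and 500 nM), glutathione donor and nickel acceptor beads; buffer 50 mM Tris pH 8.0, 300 mM NaCl, 1 mM TCEP; 1 h at 37 C in the dark.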
RORgamma inh – qHTS for inhibitors of ROR gamma transcriptional activity; hit rate 5.4% among 310,000; Drosophila S2 Gal4-RORgamma UAS-luciferase reporter, 20 h; Nuclear receptor ROR-gamma (Mus musculus), P51450; Potency, µM (series often up to 53.6 µM), without a hit: top-dose activity change, negative = inhibition, most hits filed as inhibitors; note: potency is the fitted concentration of half-maximal effect; % is set by controls: 0 for no effect and ±100 for the full control effect; nearly all actives have a fitted effect of over 60% in size
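Schneider cells (Drosophila), stable Gal4 DBD–ROR gamma + UAS-luc; 1 hr cmpd preincubation; Cu2+ induction 700 uM final; 20 hr ambient; luminescence.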
CBFb-RUNX1 inh – qHTS Assay for Compounds Blocking the Interaction Between CBF-beta and RUNX1 for the Treatment of Acute Myeloid Leukemia; Runt-related transcription factor 1 (Homo sapiens) + Core-binding factor subunit beta …; AlphaScreen CBFb-His/RUNX1-biotin binding, biochemical; Potency, µM (doses to about 59.8 µM), for inactives: top-dose activity, negative = inhibition, actives largely listed as inhibitors; 230,000 tested, under 10 active; note: % of control where 0% means no effect
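Room-temperature protein-protein interaction test with 30 nM each of His-tagged CBF-beta and biotinylated RUNX1, 15 min with compound, then 90 min with nickel plus streptavidin beads. Signal read in AlphaScreen mode.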
MBNL1 CUG block – qHTS Assay for Inhibitors of MBNL1-poly(CUG) RNA binding; Muscleblind-like protein 1 (Homo sapiens), Q9NR56; Potency, µM (top dose mostly 57.5 µM), for the others: top-dose activity change, negative = inhibition, most hits filed as inhibitors; AID 2675, 2010; TR-FRET MBNL1-His/biotin-(CUG)12 binding, 665/545 ratio; hit rate 0.036% among 280,000; active = well fitted inhibition curve with a large enough effect in the signal ratio, with a control signal flat, not every such curve was filed as active; inconclusive = small, poorly fitted or top-dose-only effect, or effect the other way, or a change in a side signal; inactive = no such curve, though single readings can be large or run the other way; the % refers to the signal ratio; note: potency is the fitted concentration of half-maximal effect; % is set by controls: 0 for no effect and ±100 for the full control effect
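Compound titration spanned 92 nM–58 uM against the MBNL1-His/biotin-(CUG)12 complex. After 60 min at room temperature with 5 nM streptavidin-XL665 and 0.055 ng/ul terbium anti-His, ratiometric 665/545 nm emission (Ex 340 nm) normalized to controls.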
CtBP-E1A inh – qHTS Assay for Inhibitors of the CtBP/E1A Interaction | CtBP / adenovirus E1A interaction (AlphaScreen) | AlphaScreen GST-E1A/His-CtBP binding, 1536-well; hits give low values | activity change, % (no concentration beside the values) | hit rate 0.49% among 340,000 | AID 651724, 2012; in the data active = activity change below about -65%; inconclusive = mostly about -30% to -63%; note: % is set by controls: 0 for no effect and ±100 for the full control effect
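GST-E1A and His-tagged CtBP (125 nM each as 5X stock) were preincubated with pin-transferred compound for 2 h at 37 °C in the dark, then glutathione donor and nickel acceptor beads were added for 1 h before AlphaScreen reading.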
VP16 counter – VP16 counterscreen qHTS for inhibitors of ROR gamma transcriptional activity; Drosophila S2 Gal4-VP16 UAS-luciferase, luminescence, 20 h; AID 2546, 2010; hit rate 3.5% among 310,000; Potency, µM (doses to about 53.6 µM), inactives show top-dose activity, negative = inhibition, most hits filed as inhibitors;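 note: Gal4-VP16 expression switched on by copper sulfate through the metallothionein promoter; potency is the fitted concentration of half-maximal effect; % is set by controls: 0 for no effect and ±100 for the full control effect; nearly all actives have a fitted effect of over 50% in size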
Starred values were filed as active, the others as inactive; ? = inconclusive; . = no result given; [ ] = dose if it differs, or a comment. Unless noted, calls come from the whole dose curve; as a rule, active = well fitted curve in the direction sought with a large enough effect; inconclusive = small, poorly fitted or top-dose-only effect, or another doubt; inactive = no such curve, though single readings can be large; an effect the other way counts as inactive or inconclusive.

SMILES | Six1-Eya2 inh | RORgamma inh | CBFb-RUNX1 inh | MBNL1 CUG block | CtBP-E1A inh | VP16 counter
CCC/C(C)=N/NC(=O)c1ccccc1O | -6 | ? | -16% | 7% | -2 | ?
COc1cc(N(C)C)cc(CN(C)CCc2ccc([N+](=O)[O-])cc2)c1O | . | ? | . | . | . | -2%
CCCc1c(C(=O)N/N=C/c2ccc(-c3ccccc3)cc2)nnn1-c1nonc1N | 2 | . | . | . | -28 | .
O=C(CSc1ccc(-c2ccccn2)nn1)c1ccc([N+](=O)[O-])cc1 | -67* | 4.5µM* | . | ? | -83* | ?
CCS(=O)(=O)NCC(c1cccnc1)N1CCN(c2ccc(OC)cc2)CC1 (stereo unspecified) | 1 | 12% | -1% | 2% | -75* | -5%
C=CCn1c(-c2cccc(OC)c2OC)n[nH]c1=S | -8 | 11µM* | 10% | 2% | 11 | ?
CCCC(=O)N(CCc1ccc(OC)cc1)Cc1nc2ccccc2c(=O)[nH]1 | 3 | 10µM* | 0% | -1% | 2 | ?
CC(=O)Nc1ccc(/C=N/NC(N)=S)cc1 | . | -7% | -3% | . | . | -8%
C=CCOc1c(Br)cc(/C=N/NC(=O)Cc2ccc(C(F)(F)F)cc2[N+](=O)[O-])cc1OC | 5 | ? | -2% | . | 8 | 18µM*
CC(C)C[C@H]1CNC(=S)N1C[C@H]1CCCN1C[C@H](Cc1ccc(O)cc1)N1C[C@H](CC(C)C)N(CC2CCCCCC2)C1=S | -17 | . | . | . | -14 | .
Cc1cc(C(=O)COC(=O)c2nccnc2N)c(C)n1C | -6 | 10µM* | -16% | ? | 23 | ?
CC(C)=CCc1c(O)cc2occ(-c3ccc4c(c3)OCO4)c(=O)c2c1O | . | ? | 0% | . | . | 14µM*
CC1COc2ccccc2N1S(=O)(=O)c1ccc(Cl)cc1 (stereo unspecified) | 2 | 40% | 24% | -13% | -66* | 0%
Cc1cccc(NC(=O)CCC(=O)N/N=C/c2ccncc2)c1 | 16 | 22% | -8% | 10% | 26 | ?
COc1ccc(C(=O)NNC(=S)NC(=O)c2ccc(OC)cc2)cc1 | -9 | -14%[1.91 µM] | . | 5% | -7 | ?
COC(=O)Cc1ccc(NC(=S)Nc2cccc(C)n2)cc1 | -5 | 4.5µM* | 3% | 7% | -2 | ?
CC(C)CCc1noc(CN(C)CCC2CCOCC2)n1 | 13 | 10% | 10% | 0% | 1 | -11%
COc1cc(C(=O)N/N=C(\C)Cn2nc([N+](=O)[O-])cc2C)ccc1O | 9 | ? | 3% | 5% | 1 | -15%
COc1ccc2nc(NC(=O)CSC3=NCCS3)sc2c1 | -6 | ? | -3% | 3% | -3 | -22%
COc1ccc(-c2cc(C(F)(F)F)nc(SCC(=O)N3CCOCC3)n2)cc1OC | 2 | ? | ? | 20% | 5 | -18%
O=C(NNc1c2ccccc2nc2ccccc12)c1ccc(O)cc1 | ? | -29% | 6% | ? | -75* | ?
O=C(NC(Cc1c[nH]c2ccccc12)C(=O)O)OCC1c2ccccc2-c2ccccc21 (stereo unspecified) | -9 | . | . | . | 1 | .
Cc1cc(C(=O)CN2C(=O)c3ccccc3S2(=O)=O)c(C)n1-c1ccccc1 | -18 | 11µM* | -12% | 2% | -7 | 11µM*
O=c1cc(-c2ccccc2)n(S(=O)(=O)c2ccc3ccccc3c2)o1 | 2 | . | . | . | -1 | .
Cc1ccc(C(=O)Nc2cc(C)c(OCC(=O)N3CCOCC3)c(C)c2)cc1 | 0 | 14µM* | 4% | -15% | -1 | 10µM*
SMILES | Six1-Eya2 inh | RORgamma inh | CBFb-RUNX1 inh | MBNL1 CUG block | CtBP-E1A inh | VP16 counter
Cc1ccnc2c1ccc1ccccc12 | 1 | -18% | . | -7% | 2 | 5%
COc1ccc(-c2n[nH]c(=S)n2-c2ccccc2C)cc1 | 14 | 5.6µM* | . | -1% | 1 | 6.3µM*
COc1ccc(Nc2cc3n(c(=O)n2)CCc2cc(OC)c(OC)cc2-3)cc1 | -79* | 0% | . | ? | ? | -4%
COC(=O)c1ccc(/C=C2\SC(=S)N(CCCC(=O)NCCCN3CCOCC3)C2=O)cc1 | 0 | 2.2µM* | . | ? | 24 | 1.8µM*
Cc1cc(C(=O)COC(=O)c2ccccc2NCCO)c(C)n1CC1CCCO1 (stereo unspecified) | -4 | 0.79µM* | . | -3% | -6 | 1.6µM*
S=C(NCc1ccco1)Nc1ccc(Br)cn1 | -4 | 3.2µM* | . | 41% | 2 | 3.5µM*
COc1cccc(C(=O)NNC2=C(C(=O)C(F)(F)F)CCC2)c1 | 7 | 5.6µM* | 3% | 3% | -1 | ?
Cc1ccc(NC(=S)N(CCN(C)C)C(C)c2cccnc2)cc1 (stereo unspecified) | 0 | -35% | -6% | 12% | -1 | -2%[10 µM]
O=C(N/N=C/c1cccc2ccccc12)c1ccccc1Cl | -6 | -33% | . | 15% | -21 | 3%
Cc1ccc(-c2nc3cc(N)ccc3o2)cc1 | 2 | ? | 4% | ? | 0 | ?
Cn1c(=O)c2c(nc(NCc3ccco3)n2C/C=C/c2ccccc2)n(C)c1=O | -8 | 2.2µM* | -2% | -5% | -3 | 4.5µM*
Nc1cccc(-c2nc3cc(S(=O)(=O)c4ccc5oc(-c6cccc(N)c6)nc5c4)ccc3o2)c1 | -3 | 4.5µM* | 3% | 0% | 9 | 5µM*
COc1ccc(Cl)cc1C(Nc1cccnc1)c1ccc2cccnc2c1O (stereo unspecified) | ? | 1.1µM* | . | 21% | -67* | 2.2µM*
O=C(CC1C(=O)NCCN1Cc1ccccc1)NC1CCCCC1 (stereo unspecified) | 3 | . | . | . | 1 | .
COC(=O)/C=C1\OCc2cc(C)ccc21 | 2 | . | . | . | -1 | .
COc1ccc(O)c(C(=O)CC(=O)c2ccccc2)c1 | . | 7.1µM* | 3% | 1% | . | 13µM*
Cc1ccc(-c2nnc(NC(=O)c3ccc([N+](=O)[O-])o3)o2)c(C)c1 | -7 | . | . | . | 5 | .
CC(C)(C)OC(=O)N1CCC(NC(=O)c2[nH]cnc2C(=O)Nc2ccon2)CC1 | -25 | . | . | . | -22 | .

Screening data (PubChem BioAssay)
